Records with an inconclusive call do not appear. Activity calls are given as the source filed them. How the source made its calls, unless noted: active means hit-call score of the fitted dose curve at least 0.9, where 1 is the maximum; inconclusive means response in the unintended direction; inactive means score below 0.9.
Key:
[1] = target: Glucocorticoid receptor (Homo sapiens) (UniProt P04150); test: ATG_GR_TRANS: Attagene TRANS-FACTORIAL HepG2 Assay for human Glucocorticoid Receptor (GR) (AID 2282978); conditions: HepG2 Attagene TRANS GR reporter, mRNA transcription;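 further: activators score as hits since higher reporter transcript over DMSO is fitted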
Summary of the method: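 HepG2 transient transfection, multiple reporter units, GAL4-UAS under NR-GAL4 chimera control. 24 h treatment. Reporter mRNA by RT-PCR/CE fluorescence, DMSO as negative control.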

[2] = target: Bile acid receptor (Homo sapiens) (UniProt Q96RI1); test: ATG_FXR_TRANS: Attagene TRANS-FACTORIAL HepG2 Assay for Farnesoid X Receptor (FXR) (AID 2282979); conditions: HepG2 Attagene TRANS FXR-GAL4 reporter transcription;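 further: hits raise reporter mRNA above DMSO so AC50 marks FXR activation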
Summary of the method: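 Read-out: fluorescent reporter transcripts quantified by capillary electrophoresis after RT-PCR of total RNA. Source cells were HepG2 transiently carrying chimeric NR-GAL4 plus GAL4-UAS reporter units, dosed 24 h. Activity fitted upward relative to DMSO baseline.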

[3] = target: Hepatocyte nuclear factor 4-alpha (Homo sapiens) (UniProt P41235); test: ATG_HNF4a_TRANS: Attagene TRANS-FACTORIAL HepG2 Assay for human Hepatocyte Nuclear Factor 4 alpha (HNF4a) (AID 2282982); conditions: HepG2 HNF4a transactivation reporter, mRNA readout
Summary of the method: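 HepG2 cells transiently transfected with multiplexed GAL4-UAS reporter units responsive to chimeric NR-GAL4 proteins; compound exposure 24 h. Reporter mRNA quantified by RT-PCR, 6-FAM labelling, HpaI digestion and capillary electrophoresis; gain of signal versus DMSO baseline.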

[4] = ATG_M_06_TRANS: Attagene TRANS-FACTORIAL HepG2 Assay for M06 Transcription Factor (Internal Marker) (AID 2282983); conditions: HepG2 Attagene TRANS M06 internal marker reporter
Summary of the method: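 After a 24 h chemical treatment of transfected HepG2, RNA underwent DNase I treatment, reverse transcription and reporter-specific PCR; labelled, HpaI-digested products were sized by capillary electrophoresis. Signal increase relative to DMSO defined activity.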

[5] = ATG_M_32_TRANS: Attagene TRANS-FACTORIAL HepG2 Assay for M32 Transcription Factor (Internal Marker) (AID 2282984); conditions: HepG2 Attagene TRANS M32 internal marker reporter;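 further: transcript level of a background control reporter unit measured by RT-PCR and capillary electrophoresis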
Summary of the method: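 HepG2 cells transiently transfected with multiple GAL4-UAS reporter transcription units, dosed for 24 hours; reporter mRNA quantified by RT-PCR, 6-FAM primer extension, HpaI digestion and capillary electrophoresis. Gain-of-signal fitted versus DMSO baseline; internal background-control marker.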

[6] = target: Nuclear receptor subfamily 4 group A member 2 (Homo sapiens) (UniProt P43354); test: ATG_NURR1_TRANS: Attagene TRANS-FACTORIAL HepG2 Assay for human Nuclear Receptor Related Protein 1 (NURR1) (AID 2282985); conditions: HepG2 Attagene TRANS reporter, mRNA readout
Summary of the method: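 HepG2 cells transiently transfected with GAL4-UAS reporter units and chimeric NR-Gal4 constructs; chemical exposure 24 h. Reporter mRNA quantified by RT-PCR, fluorescent labelling and capillary electrophoresis; gain of signal fitted relative to DMSO baseline.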

[7] = target: Transcriptional activator Myb (Homo sapiens) (UniProt P10242); test: ATG_Myb_CIS: Attagene CIS-FACTORIAL HepG2 Assay for human Myeloblastosis (Myb) Proto-Oncogene Transcription Factor (AID 2282986; active means hit-call score of the fitted dose curve at least 0.9, where 1 is the maximum; inactive means score below 0.9); conditions: HepG2 Attagene CIS-FACTORIAL Myb reporter transcription; actives raise or lower the signal
Summary of the method: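 Multiplexed cis-reporter system in HepG2: transient transfection, 24 h treatment, mRNA readout by RT-PCR and capillary electrophoresis. Both increases and decreases are scored versus DMSO negative control.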

[8] = target: Nuclear respiratory factor 1 (Homo sapiens) (UniProt Q16656); test: ATG_NRF1_CIS: Attagene CIS-FACTORIAL HepG2 Assay for human Nuclear Respiratory Factor 1 (NRF1) Orphan Gene (AID 2282987; active means hit-call score of the fitted dose curve at least 0.9, where 1 is the maximum; inactive means score below 0.9); conditions: HepG2 NRF1 cis-element reporter, Attagene multiplex; actives raise or lower the signal
Summary of the method: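 Endogenous factor activity was captured via cis-element-driven reporter transcripts in HepG2 cells. Following 24 h chemical treatment, transcripts were quantified by RT-PCR and capillary electrophoresis.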

[9] = target: Oxysterols receptor LXR-alpha (Homo sapiens) (UniProt Q13133); test: ATG_LXRa_TRANS: Attagene TRANS-FACTORIAL HepG2 Assay for human Liver X Receptor alpha (LXRa) (AID 2282980); conditions: HepG2 Attagene TRANS reporter, LXRa transactivation
Summary of the method: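 Read-out: reporter transcript levels by RT-PCR plus capillary electrophoresis, fluorescence intensity. Transiently transfected HepG2, exogenous NR-GAL4 chimera, GAL4-UAS reporters; 24 h compound exposure. Activity = increase over DMSO negative control.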

[10] = target: Oxysterols receptor LXR-beta (Homo sapiens) (UniProt P55055); test: ATG_LXRb_TRANS: Attagene TRANS-FACTORIAL HepG2 Assay for human Liver X Receptor beta (LXRb) (AID 2282981); conditions: HepG2 Attagene TRANS GAL4-LXRb reporter, mRNA
Summary of the method: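 HepG2 cells transiently transfected with multiple reporter transcription units carrying chimeric NR-Gal4 proteins acting on GAL4-UAS reporters; compound exposure 24 h. Reporter mRNA quantified by RT-PCR, 6-FAM labelling, HpaI digestion and capillary electrophoresis; gain of signal versus DMSO.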

Measured: AC50

Sequence of Bile acid receptor (Homo sapiens) (Q96RI1 whole entry, looked up, the tested form may be a part): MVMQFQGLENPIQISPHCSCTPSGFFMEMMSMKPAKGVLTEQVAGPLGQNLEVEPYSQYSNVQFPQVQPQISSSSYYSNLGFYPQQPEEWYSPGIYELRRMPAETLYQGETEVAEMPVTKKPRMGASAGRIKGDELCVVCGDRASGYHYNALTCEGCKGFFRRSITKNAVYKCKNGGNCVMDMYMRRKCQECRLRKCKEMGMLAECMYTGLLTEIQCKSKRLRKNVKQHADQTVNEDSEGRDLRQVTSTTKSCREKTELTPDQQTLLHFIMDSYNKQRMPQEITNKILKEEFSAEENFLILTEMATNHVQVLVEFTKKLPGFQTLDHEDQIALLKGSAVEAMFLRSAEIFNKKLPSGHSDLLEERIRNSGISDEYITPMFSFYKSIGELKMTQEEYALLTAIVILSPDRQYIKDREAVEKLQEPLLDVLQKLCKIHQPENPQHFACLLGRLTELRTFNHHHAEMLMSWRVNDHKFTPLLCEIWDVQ
Sequence of Transcriptional activator Myb (Homo sapiens) (P10242 whole entry, looked up): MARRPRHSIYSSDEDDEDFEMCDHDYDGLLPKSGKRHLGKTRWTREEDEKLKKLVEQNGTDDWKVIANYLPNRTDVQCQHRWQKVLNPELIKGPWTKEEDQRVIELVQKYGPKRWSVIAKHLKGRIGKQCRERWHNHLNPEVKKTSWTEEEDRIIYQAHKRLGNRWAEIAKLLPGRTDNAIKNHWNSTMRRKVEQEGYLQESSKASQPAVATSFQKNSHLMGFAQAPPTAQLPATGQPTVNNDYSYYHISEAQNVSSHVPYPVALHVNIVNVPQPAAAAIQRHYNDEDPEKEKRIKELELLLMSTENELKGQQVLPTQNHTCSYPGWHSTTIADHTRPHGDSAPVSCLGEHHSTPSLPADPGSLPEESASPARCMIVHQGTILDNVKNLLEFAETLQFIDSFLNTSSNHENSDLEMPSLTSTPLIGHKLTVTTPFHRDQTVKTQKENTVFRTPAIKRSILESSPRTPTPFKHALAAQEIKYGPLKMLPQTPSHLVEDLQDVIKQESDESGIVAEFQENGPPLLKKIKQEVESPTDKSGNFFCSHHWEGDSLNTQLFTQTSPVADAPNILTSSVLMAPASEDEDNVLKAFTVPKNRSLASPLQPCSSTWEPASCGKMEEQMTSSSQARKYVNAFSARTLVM
Sequence of Oxysterols receptor LXR-beta (Homo sapiens) (P55055 whole entry, looked up, the tested form may be a part): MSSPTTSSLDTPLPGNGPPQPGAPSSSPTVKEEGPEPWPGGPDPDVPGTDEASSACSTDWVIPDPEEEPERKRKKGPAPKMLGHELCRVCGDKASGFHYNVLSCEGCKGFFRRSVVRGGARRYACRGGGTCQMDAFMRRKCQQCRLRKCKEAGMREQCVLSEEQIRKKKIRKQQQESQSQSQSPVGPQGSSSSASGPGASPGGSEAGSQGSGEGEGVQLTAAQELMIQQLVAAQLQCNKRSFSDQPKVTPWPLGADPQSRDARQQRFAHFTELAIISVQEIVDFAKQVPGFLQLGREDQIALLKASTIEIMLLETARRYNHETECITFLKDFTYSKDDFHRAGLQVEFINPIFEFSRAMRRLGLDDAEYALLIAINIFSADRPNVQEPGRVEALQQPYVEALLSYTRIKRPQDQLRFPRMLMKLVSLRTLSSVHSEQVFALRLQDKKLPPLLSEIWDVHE
Sequence of Hepatocyte nuclear factor 4-alpha (Homo sapiens) (P41235 whole entry, looked up, the tested form may be a part): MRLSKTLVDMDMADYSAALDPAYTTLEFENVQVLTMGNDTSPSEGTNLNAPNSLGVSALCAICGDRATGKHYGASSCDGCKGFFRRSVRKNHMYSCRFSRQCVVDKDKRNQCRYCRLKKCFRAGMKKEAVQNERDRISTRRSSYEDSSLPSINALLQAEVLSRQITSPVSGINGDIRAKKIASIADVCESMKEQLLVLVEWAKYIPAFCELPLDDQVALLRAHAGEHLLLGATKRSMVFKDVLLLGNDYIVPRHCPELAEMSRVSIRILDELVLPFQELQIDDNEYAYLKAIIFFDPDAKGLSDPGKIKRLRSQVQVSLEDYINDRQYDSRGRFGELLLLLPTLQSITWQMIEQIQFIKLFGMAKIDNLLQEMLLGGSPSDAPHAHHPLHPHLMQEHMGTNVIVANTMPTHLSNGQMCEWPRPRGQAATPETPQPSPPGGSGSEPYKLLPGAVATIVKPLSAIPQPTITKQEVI
Sequence of Nuclear receptor subfamily 4 group A member 2 (Homo sapiens) (P43354 whole entry, looked up, the tested form may be a part): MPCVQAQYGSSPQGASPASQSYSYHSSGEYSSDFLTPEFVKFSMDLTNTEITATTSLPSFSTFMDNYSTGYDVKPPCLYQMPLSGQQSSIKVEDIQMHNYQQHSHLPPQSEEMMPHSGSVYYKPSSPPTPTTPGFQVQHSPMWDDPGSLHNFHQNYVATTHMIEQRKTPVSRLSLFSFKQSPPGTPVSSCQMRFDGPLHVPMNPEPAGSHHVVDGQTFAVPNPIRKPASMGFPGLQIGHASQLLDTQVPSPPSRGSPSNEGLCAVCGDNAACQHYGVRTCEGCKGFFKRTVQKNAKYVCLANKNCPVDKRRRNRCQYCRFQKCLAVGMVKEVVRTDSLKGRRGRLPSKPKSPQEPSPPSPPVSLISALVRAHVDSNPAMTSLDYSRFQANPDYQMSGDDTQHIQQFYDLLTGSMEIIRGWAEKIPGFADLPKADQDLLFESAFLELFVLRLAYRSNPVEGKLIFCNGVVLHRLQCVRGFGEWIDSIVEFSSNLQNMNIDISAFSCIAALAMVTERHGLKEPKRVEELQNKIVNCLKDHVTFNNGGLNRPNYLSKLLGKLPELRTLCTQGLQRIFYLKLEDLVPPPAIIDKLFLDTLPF
Sequence of Nuclear respiratory factor 1 (Homo sapiens) (Q16656 whole entry, looked up): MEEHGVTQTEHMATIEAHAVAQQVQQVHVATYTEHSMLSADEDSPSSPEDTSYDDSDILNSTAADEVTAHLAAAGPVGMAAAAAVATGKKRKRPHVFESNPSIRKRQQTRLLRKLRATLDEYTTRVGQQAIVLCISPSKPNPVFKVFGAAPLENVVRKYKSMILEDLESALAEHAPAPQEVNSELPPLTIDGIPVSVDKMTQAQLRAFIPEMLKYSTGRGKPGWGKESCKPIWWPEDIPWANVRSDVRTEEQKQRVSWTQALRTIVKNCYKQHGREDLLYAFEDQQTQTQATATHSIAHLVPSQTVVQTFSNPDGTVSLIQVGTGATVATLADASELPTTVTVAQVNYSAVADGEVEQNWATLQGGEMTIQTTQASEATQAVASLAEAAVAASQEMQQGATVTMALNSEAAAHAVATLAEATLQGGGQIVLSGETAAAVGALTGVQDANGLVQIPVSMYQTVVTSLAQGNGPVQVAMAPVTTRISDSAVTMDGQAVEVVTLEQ
Sequence of Glucocorticoid receptor (Homo sapiens) (P04150 whole entry, looked up, the tested form may be a part): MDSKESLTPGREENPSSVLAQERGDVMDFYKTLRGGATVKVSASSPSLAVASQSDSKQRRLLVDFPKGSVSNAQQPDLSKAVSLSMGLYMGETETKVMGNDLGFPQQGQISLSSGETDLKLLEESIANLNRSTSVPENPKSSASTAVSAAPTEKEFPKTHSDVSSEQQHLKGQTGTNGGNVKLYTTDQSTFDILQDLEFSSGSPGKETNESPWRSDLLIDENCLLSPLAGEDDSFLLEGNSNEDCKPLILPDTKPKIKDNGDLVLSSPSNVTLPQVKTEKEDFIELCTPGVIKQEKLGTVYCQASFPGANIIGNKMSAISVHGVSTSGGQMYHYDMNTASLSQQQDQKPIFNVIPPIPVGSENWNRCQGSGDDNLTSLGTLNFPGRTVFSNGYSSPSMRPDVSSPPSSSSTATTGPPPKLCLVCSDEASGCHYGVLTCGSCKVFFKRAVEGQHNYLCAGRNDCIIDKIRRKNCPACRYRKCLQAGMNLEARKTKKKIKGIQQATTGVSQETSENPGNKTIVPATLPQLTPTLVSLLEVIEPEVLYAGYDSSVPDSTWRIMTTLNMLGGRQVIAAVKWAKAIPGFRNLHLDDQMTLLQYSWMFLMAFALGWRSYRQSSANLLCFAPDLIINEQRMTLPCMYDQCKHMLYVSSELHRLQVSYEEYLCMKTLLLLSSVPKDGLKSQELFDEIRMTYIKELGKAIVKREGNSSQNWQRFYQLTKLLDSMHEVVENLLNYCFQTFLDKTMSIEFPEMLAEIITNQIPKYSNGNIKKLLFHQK
Sequence of Oxysterols receptor LXR-alpha (Homo sapiens) (Q13133 whole entry, looked up, the tested form may be a part): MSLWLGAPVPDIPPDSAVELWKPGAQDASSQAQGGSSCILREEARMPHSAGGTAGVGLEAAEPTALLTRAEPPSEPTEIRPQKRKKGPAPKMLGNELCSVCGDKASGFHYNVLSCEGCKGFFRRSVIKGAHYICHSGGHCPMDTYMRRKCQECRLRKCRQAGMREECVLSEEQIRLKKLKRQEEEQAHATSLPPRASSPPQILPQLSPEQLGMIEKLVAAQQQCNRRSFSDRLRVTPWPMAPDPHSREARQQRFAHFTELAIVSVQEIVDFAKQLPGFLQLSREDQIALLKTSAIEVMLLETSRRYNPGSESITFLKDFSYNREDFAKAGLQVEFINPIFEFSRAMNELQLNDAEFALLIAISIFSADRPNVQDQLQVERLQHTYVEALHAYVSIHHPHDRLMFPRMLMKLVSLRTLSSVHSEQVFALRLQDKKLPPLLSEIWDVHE

CCCOCCO
not listed: [9] | [10]
inactive: all other assays above

CSc1c(Cl)c(Cl)c(Cl)c(Cl)c1Cl
active: [6] 26.9 µM | [8] 169 µM
not listed: [3]
inactive: all other assays above

COc1cc(CCC(C)=O)ccc1O
inactive: [1] | [2] | [10] | [5] | [7] | [8]

C=CC(C)C#N (stereo unspecified)
not listed: [3] | [4] | [10]
inactive: all other assays above

Cc1c(OCC(F)(F)F)ccnc1CS(=O)c1nc2ccccc2[nH]1 (stereo unspecified)
active: [8] 128 µM
not listed: [3] | [6] | [9]
inactive: all other assays above

CC1(C)C(=O)N(Cl)C(=O)N1Br
not listed: [4] | [10]
inactive: all other assays above

CCc1cc(C(C)(C)C)c(O)c(C(C)(C)C)c1
active: [6] 11.4 µM
not listed: [3] | [4]
inactive: all other assays above

CC1(C)C2=CCCC(C)(C)[C@]23CC[C@H]1C3
not listed: [3] | [4] | [9]
inactive: all other assays above

CCCCCCCCCCCCCC(=O)OCC(O)CO (stereo unspecified)
not listed: [6] | [9]
inactive: all other assays above

Oc1c(Cl)cc(Cl)c(Cl)c1Cc1c(O)c(Cl)cc(Cl)c1Cl
inactive: [1] | [10] | [3] | [7] | [8]
active: [2] 17.6 µM | [6] 11.1 µM

CC1(C)O[C@@H]2C[C@H]3[C@@H]4CCC5=CC(=O)C=C[C@]5(C)[C@@]4(F)[C@@H](O)C[C@]3(C)[C@]2(C(=O)CO)O1
active: [1] 0.488 µM
not listed: [3] | [4]
inactive: all other assays above

NC(=S)NNC(N)=S
not listed: [4] | [6] | [9]
inactive: all other assays above

Cc1cc(C)nc(NS(=O)(=O)c2ccc(N)cc2)n1
not listed: [6] | [9]
inactive: all other assays above

C=Cc1ccncc1
active: [3] 84.1 µM | [6] 100 µM | [7] 30.8 µM | [8] 37.5 µM
not listed: [5]
inactive: all other assays above

CCOC(=O)c1ccc(N)cc1
not listed: [4] | [10]
inactive: all other assays above

O=C(Nc1ccc([N+](=O)[O-])cc1)Nc1ccc([N+](=O)[O-])cc1 (tested in a mixture with another compound)
not listed: [3] | [4] | [6]
inactive: all other assays above

O=C(O)CNc1ccccc1
not listed: [3] | [6] | [9]
inactive: all other assays above

COC(=O)c1ccc(OC)cc1
active: [1] 15.1 µM
not listed: [6] | [9]
inactive: all other assays above

CCOC(=O)[C@@H](C)Oc1ccc(Oc2nc3ccc(Cl)cc3o2)cc1
not listed: [3] | [4]
inactive: all other assays above

O=[N+]([O-])c1ccc(O)cc1C(F)(F)F
active: [8] 25.2 µM
not listed: [5] | [9]
inactive: all other assays above

Cc1cc(=O)oc2cc(N(C)C)ccc12
not listed: [3] | [6]
inactive: all other assays above

CCCCCCC(C)Nc1ccc(Nc2ccccc2)cc1 (stereo unspecified)
active: [6] 39.5 µM
not listed: [3] | [5]
inactive: all other assays above

CC(C)(C)OC(=O)c1ccc(O)cc1
not listed: [5] | [6]
inactive: all other assays above

Cc1ncc[nH]1
not listed: [4] | [6]
inactive: all other assays above

Nc1ccccc1[N+](=O)[O-]
not listed: [3] | [9]
inactive: all other assays above

O=C(CC(=O)c1ccccc1)c1ccccc1
inactive: [1] | [2] | [10] | [4] | [6]
active: [7] 100 µM | [8] 176 µM

C1=CC2C3C=CC(C3)C2C1 (stereo unspecified)
not listed: [3] | [5] | [9]
inactive: all other assays above

Nc1ccc2cc(S(=O)(=O)O)cc(O)c2c1N=Nc1ccccc1C(F)(F)F
not listed: [4]
inactive: all other assays above

Cc1cc(CCC(=O)OCCOCCOCCOC(=O)CCc2cc(C)c(O)c(C(C)(C)C)c2)cc(C(C)(C)C)c1O
not listed: [6] | [10]
inactive: all other assays above

CCCCCCC(O)CCCCCCCCCCC(=O)O (stereo unspecified)
not listed: [3]
inactive: all other assays above

C=C1CC[C@H](O)C/C1=C/C=C1\CCC[C@]2(C)[C@@H]([C@H](C)/C=C/[C@H](C)C(C)C)CC[C@@H]12
not listed: [3] | [6] | [10]
inactive: all other assays above

CCCCCCCCCCCC(=O)OC[C@@H](O)[C@H]1OC[C@H](O)[C@H]1O
not listed: [4] | [6]
inactive: all other assays above

IC(I)I
not listed: [3] | [4] | [5]
inactive: all other assays above

CCCCCCCCSCCO
not listed: [3] | [6]
inactive: all other assays above

CCC(C)=O
not listed: [5] | [6] | [9]
inactive: all other assays above

CC(=O)O[C@H]1C[C@@H]2CC[C@@]1(C)C2(C)C
not listed: [3] | [5] | [6]
inactive: all other assays above

CC(=O)c1c(C)c([N+](=O)[O-])c(C(C)(C)C)c([N+](=O)[O-])c1C
active: [6] 10.2 µM
not listed: [5] | [9]
inactive: all other assays above

O=C(Nc1ccc2c(c1)Cc1ccccc1-2)C(F)(F)F
not listed: [6]
inactive: all other assays above

C[C@H]1C[C@@H](O)CC(C)(C)C1
not listed: [2] | [4] | [6]
inactive: all other assays above

C=C(C)[C@H]1CC=C(C)C(=O)C1
not listed: [2] | [6]
inactive: all other assays above

CCCCCCC(C)(C)S
not listed: [2] | [3] | [6]
inactive: all other assays above

CC(O)C1CCCCC1 (stereo unspecified)
not listed: [2] | [3] | [6]
inactive: all other assays above

CCCC(=O)c1ccccc1
not listed: [2] | [3] | [6]
inactive: all other assays above

CCCCN(CCCC)C(=O)N(CCCC)CCCC
active: [2] 15.6 µM | [6] 42.9 µM | [8] 40.2 µM
inactive: [1] | [5] | [7]

C=CCCC(=O)/C=C/C1C(C)=CCCC1(C)C (stereo unspecified)
inactive: [1] | [9] | [10] | [6] | [7] | [8]

CCCCCCCCCCCCS(=O)(=O)Cl
inactive: [1] | [2] | [3] | [5] | [7] | [8]

COc1cc(Cl)c(OC)cc1N
inactive: [1] | [2] | [3] | [4] | [7] | [8]

CC(C=O)Cc1ccc(C(C)(C)C)cc1 (stereo unspecified)
inactive: [1] | [9] | [10] | [4] | [7] | [8]

Nc1ccc(NCCO)c([N+](=O)[O-])c1
not listed: [2] | [5]
inactive: all other assays above

CC(C)(C)CC(C)(C)c1ccc(OCCOCC[N+](C)(C)Cc2ccccc2)cc1
inactive: [1] | [2] | [3] | [6] | [7] | [8]

CC[N+](C)(CC)CC
inactive: [1] | [2] | [3] | [4] | [7] | [8]

COc1ccc(CCO)cc1
inactive: [1] | [9] | [10] | [5] | [7] | [8]

CCCCCCCCc1ccc(S(=O)(=O)O)cc1
inactive: [1] | [2] | [5] | [6]
active: [7] 166 µM | [8] 146 µM

C1CCOC1
not listed: [6] | [9] | [10]
inactive: all other assays above

CCCCC(CC)COC(=O)c1ccc(O)cc1 (stereo unspecified)
not listed: [2] | [4] | [6]
inactive: all other assays above

Source: PubChem BioAssay (EPA / NIEHS)
